Measured values taken from the supplement of paper PMC11732987, “Enantioselective OTUD7B fragment discovery through chemoproteomics screening and high-throughput optimisation” (Communications Chemistry, 2025).

How the values were obtained:
Experiment in all cases: log2 ratio of Biotin-Ahx-Ub-VS probe labelling (fragment/DMSO); higher = less target engagement (more negative = stronger competition), active = hit call of the paper (q ≤ 0.05, log2 ratio ≤ -1)
Conditions in all cases: compound concentration: 200 uM; treatment time: 3 h
[1] = biological target: USP34 (UniProt Q70CQ2)
Summary of the method: (§1)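 HEK293T lysate, 495 µg per sample in Tris/CHAPS/IGEPAL buffer with protease inhibitors, was treated in triplicate with fragment at 200 µM or vehicle for 3 h and then with Biotin-Ahx-Ub-VS at 0.5 µM final for 1 h. Labelled DUBs were NeutrAvidin-enriched, digested with LysC and trypsin, and run by diaPASEF LC-MS/MS. Spectronaut label-free quantities were global-median-normalised, and values are average log2 fragment/vehicle ratios by unpaired t-test on proteins with ≥2 unique peptides.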

[2] = biological target: T1, USP36 (UniProt Q9P275)
T1 sequence (whole entry): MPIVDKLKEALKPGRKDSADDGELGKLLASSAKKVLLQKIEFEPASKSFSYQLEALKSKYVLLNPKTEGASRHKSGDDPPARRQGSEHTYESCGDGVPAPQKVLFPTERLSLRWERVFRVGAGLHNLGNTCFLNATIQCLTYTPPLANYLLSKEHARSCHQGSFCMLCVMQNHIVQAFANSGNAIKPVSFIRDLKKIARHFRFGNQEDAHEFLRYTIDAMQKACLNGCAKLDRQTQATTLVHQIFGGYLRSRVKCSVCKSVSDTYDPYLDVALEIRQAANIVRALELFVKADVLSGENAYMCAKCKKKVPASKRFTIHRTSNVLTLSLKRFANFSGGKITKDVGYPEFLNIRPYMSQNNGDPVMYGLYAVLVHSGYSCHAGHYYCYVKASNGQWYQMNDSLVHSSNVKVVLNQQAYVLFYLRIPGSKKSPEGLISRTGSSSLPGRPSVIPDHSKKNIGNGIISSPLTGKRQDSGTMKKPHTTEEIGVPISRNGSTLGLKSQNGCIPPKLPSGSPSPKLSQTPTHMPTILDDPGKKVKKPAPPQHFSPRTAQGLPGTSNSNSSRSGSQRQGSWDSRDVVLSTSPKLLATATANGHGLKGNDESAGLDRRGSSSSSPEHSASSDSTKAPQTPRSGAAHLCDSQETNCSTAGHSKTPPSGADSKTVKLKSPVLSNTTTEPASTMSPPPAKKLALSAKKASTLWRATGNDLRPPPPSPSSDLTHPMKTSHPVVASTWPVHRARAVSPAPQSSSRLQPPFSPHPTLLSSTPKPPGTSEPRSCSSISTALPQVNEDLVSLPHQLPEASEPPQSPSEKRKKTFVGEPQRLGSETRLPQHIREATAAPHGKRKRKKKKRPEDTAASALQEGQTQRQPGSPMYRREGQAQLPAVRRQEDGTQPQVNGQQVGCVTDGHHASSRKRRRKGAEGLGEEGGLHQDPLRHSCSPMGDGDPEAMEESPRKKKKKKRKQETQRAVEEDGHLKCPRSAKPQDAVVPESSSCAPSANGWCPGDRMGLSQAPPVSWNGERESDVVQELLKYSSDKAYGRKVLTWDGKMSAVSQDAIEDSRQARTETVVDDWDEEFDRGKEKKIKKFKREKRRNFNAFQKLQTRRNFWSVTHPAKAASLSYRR
Summary of the method: as §1

[3] = biological target: T2, USP38 (UniProt Q8NB14)
T2 sequence (whole entry): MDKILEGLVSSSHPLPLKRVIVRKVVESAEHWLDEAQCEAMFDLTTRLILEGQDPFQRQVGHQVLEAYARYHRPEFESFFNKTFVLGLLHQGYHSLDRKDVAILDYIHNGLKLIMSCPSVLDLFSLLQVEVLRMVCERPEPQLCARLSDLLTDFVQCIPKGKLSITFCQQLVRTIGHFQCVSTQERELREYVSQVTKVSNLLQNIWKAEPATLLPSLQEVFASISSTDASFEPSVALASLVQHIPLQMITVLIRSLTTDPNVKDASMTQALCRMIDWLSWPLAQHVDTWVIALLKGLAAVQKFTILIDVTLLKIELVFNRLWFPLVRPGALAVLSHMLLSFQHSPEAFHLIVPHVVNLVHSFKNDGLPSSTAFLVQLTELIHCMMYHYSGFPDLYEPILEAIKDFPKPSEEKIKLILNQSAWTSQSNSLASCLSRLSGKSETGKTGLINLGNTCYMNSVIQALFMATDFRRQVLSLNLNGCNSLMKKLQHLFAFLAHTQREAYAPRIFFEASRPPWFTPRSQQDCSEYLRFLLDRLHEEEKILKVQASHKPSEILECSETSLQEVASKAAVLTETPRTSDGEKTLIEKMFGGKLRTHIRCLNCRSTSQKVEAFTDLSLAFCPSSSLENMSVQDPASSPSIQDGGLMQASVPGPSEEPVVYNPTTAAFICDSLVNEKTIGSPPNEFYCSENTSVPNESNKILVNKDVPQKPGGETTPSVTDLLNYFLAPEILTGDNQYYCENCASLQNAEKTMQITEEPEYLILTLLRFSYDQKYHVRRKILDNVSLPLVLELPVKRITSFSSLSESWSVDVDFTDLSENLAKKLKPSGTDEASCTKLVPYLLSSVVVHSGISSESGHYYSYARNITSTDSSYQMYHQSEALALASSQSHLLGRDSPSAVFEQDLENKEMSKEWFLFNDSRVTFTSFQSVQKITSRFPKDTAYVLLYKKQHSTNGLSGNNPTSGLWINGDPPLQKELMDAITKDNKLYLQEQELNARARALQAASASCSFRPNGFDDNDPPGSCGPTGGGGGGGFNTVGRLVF
Summary of the method: as §1

[4] = biological target: T3, USP39 (UniProt Q53GS9)
T3 sequence (whole entry): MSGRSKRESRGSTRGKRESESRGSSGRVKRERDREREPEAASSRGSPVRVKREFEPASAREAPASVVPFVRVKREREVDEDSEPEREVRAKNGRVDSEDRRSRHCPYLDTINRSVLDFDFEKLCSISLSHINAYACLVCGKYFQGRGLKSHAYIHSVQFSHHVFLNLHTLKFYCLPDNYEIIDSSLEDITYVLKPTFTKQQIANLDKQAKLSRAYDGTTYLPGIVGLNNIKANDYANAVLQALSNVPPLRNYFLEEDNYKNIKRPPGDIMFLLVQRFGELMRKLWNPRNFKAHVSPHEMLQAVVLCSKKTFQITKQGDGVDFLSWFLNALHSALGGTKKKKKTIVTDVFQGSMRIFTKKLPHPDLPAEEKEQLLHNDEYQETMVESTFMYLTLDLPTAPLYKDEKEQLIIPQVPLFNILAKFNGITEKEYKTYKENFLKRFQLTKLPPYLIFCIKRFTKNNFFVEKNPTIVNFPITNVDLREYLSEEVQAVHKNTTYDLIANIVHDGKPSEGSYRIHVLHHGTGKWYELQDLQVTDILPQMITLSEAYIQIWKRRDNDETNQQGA
Summary of the method: as §1

[5] = biological target: T4, USP4 (UniProt Q13107)
T4 sequence (whole entry): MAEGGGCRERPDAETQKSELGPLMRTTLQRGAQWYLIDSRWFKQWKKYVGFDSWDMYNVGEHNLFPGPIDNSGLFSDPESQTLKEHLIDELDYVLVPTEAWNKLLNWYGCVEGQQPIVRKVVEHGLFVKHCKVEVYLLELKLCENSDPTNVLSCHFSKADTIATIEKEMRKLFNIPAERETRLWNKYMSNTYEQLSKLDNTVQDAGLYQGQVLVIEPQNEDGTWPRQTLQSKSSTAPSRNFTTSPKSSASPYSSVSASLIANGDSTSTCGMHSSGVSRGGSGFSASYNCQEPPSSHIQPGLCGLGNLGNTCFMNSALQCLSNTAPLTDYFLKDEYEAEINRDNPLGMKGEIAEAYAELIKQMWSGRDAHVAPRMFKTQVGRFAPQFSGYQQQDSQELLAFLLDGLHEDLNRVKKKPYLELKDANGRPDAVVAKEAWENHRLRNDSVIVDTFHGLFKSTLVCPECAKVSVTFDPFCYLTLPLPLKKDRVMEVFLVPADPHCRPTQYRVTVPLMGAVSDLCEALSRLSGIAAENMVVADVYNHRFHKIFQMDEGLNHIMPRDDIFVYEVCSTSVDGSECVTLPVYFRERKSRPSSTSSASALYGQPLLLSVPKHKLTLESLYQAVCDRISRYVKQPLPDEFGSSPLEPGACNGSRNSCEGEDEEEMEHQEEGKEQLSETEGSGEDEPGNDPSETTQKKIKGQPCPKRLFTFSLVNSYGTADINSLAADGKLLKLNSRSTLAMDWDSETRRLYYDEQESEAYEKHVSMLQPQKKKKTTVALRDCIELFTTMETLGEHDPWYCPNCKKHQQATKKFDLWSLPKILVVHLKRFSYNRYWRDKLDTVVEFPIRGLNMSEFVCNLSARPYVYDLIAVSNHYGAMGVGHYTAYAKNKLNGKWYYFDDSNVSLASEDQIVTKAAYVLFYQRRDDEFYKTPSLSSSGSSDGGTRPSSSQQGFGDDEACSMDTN
Summary of the method: as §1

Measured: log2 ratio of Biotin-Ahx-Ub-VS probe labelling

USP34, sequence (Q70CQ2 whole entry, the tested form may be a part): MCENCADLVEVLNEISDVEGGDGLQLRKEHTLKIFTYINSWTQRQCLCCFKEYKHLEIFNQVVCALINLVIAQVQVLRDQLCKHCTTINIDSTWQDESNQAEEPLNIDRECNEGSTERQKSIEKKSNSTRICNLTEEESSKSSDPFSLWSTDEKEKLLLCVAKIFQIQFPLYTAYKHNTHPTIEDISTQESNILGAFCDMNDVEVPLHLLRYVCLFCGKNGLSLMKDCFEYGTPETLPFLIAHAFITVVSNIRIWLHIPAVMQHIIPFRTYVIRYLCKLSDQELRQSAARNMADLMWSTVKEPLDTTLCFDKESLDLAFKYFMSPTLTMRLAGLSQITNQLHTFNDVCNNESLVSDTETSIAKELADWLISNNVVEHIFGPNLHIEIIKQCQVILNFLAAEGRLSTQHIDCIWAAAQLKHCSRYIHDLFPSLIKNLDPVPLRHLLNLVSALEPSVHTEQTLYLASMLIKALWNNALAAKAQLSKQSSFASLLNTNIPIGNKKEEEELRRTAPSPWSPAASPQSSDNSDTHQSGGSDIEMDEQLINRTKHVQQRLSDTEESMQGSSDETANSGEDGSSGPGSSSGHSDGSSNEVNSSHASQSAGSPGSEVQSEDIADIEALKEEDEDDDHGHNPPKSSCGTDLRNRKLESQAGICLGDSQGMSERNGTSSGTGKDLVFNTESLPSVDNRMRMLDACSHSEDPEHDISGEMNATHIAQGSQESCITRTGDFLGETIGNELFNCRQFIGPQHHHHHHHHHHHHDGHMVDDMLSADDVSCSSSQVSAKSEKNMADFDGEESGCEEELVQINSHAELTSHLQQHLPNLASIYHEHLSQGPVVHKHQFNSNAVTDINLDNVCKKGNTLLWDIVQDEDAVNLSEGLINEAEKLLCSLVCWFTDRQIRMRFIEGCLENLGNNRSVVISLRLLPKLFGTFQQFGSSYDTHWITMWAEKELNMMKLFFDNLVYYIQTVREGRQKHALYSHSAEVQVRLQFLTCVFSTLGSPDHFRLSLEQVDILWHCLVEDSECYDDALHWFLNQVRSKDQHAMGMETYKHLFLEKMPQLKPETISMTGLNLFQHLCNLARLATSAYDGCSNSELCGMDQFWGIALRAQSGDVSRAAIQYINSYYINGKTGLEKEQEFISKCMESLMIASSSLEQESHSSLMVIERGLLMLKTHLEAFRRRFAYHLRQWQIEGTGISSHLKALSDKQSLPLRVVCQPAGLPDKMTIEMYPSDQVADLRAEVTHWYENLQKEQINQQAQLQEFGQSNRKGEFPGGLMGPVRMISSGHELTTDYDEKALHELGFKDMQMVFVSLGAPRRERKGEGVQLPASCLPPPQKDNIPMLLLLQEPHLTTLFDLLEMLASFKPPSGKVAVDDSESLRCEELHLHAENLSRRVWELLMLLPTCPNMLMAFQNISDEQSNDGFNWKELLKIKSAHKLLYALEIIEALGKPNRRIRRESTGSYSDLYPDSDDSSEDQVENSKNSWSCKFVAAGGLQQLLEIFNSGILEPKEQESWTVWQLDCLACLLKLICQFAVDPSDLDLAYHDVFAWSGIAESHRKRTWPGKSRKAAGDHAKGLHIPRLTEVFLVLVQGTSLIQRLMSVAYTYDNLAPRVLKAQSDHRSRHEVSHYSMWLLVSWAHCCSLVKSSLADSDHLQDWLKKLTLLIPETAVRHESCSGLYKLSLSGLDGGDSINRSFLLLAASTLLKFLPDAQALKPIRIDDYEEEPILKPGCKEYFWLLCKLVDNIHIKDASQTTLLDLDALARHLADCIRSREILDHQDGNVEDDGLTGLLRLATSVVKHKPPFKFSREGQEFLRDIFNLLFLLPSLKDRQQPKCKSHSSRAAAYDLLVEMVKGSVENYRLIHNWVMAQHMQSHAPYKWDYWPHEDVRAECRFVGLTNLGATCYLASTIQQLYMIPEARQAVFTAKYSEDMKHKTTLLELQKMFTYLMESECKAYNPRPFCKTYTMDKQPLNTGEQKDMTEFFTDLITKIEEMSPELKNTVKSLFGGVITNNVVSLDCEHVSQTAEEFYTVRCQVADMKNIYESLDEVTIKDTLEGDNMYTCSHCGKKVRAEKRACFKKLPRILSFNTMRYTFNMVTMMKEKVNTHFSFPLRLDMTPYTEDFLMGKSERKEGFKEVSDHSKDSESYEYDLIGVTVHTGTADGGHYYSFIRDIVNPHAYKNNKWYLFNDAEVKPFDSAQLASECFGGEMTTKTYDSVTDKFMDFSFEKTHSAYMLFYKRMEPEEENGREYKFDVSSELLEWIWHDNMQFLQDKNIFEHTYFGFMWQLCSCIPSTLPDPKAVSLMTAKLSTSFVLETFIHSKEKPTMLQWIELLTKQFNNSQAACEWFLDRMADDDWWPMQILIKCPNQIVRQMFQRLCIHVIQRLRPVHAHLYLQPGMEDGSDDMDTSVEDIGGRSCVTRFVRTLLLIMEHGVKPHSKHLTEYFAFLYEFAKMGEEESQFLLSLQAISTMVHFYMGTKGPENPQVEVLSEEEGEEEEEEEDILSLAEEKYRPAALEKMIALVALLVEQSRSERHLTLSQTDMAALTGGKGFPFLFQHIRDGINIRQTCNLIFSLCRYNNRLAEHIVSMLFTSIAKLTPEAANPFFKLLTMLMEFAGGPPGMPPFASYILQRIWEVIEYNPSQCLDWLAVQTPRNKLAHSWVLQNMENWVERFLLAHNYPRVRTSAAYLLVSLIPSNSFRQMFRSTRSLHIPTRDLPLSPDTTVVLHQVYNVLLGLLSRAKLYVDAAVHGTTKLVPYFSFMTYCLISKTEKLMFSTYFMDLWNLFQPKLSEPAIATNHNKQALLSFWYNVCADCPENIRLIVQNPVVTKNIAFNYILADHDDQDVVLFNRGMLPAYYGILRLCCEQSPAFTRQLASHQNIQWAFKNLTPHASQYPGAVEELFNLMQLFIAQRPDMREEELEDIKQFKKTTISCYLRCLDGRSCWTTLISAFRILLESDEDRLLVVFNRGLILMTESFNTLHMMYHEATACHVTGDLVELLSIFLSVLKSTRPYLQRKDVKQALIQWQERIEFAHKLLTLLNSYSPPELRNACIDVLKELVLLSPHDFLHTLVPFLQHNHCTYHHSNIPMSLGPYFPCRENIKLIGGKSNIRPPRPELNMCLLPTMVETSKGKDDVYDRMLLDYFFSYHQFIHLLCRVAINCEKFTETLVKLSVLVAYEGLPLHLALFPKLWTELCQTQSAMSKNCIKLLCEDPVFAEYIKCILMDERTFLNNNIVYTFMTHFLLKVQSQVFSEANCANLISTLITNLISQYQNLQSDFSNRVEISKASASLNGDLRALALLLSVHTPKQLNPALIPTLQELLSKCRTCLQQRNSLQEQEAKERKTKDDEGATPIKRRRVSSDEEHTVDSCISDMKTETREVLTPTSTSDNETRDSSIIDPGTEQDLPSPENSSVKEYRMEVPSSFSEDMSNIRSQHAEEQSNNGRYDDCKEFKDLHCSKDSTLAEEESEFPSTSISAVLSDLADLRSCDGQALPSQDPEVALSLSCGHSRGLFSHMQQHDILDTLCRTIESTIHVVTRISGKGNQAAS

CCN1C(=O)C2CN(C(=O)CCl)CCN2C1=O (stereo not given)
inactive: [1] 0.053 | [2] -0.271 | [3] -0.0595 | [4] -0.0577 | [5] 0.0781
